Source: PubChem BioAssay
sEH act: soluble epoxide hydrolase (human) activation. P34913. purified human sEH enzymatic activity, activator screen. activation, % at 2 µM. 91,000 tested, 0.04% active. AID 717; in the data active means activation above about 37%
Target sequence (P34913 whole entry, looked up): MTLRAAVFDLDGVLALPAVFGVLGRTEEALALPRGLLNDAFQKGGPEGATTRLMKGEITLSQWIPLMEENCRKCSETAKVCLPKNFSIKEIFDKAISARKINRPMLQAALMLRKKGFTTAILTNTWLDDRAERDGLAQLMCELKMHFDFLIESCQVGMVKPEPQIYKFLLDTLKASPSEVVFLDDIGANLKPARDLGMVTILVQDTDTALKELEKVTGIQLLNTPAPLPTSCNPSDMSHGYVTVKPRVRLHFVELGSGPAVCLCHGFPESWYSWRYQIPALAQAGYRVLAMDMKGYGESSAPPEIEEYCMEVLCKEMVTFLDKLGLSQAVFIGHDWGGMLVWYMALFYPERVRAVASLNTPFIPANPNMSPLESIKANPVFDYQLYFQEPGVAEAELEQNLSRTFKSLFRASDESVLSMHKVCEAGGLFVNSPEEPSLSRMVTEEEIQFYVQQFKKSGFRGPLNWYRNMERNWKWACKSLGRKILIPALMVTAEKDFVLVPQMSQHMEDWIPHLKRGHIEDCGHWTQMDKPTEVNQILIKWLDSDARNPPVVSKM
CYP2C9 activ: activators of human CYP2C9; recombinant CYP2C9, luciferin-H conversion, luminescence; stronger effect = higher value; factor 1 = untreated enzyme, 0 = blocked; 96,000 tested, 1.4% active; activation factor at 5 µM;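 active means activation factor of 2 or more for CYP2C9 at a 5 µM dose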
CYP2C19 inhib: blocks human cytochrome P450 2C19 | 96,000 tested, 21% active | inhibition, % at 5 µM | CYP2C19 Supersomes, luciferin-H EGE luminescence, 30 min;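 active means CYP2C19 inhibition above a set limit at 5 µM in the primary screen, cut at about 50% in these data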
sEH inh: blocks human soluble epoxide hydrolase activity; P34913; recombinant human sEH enzymatic activity assay; inhibition, % at 2 µM; 91,000 tested, 0.34% active; AID 707; in the data active means inhibition above about 80%
CYP2C19 act: activators of human cytochrome P450 2C19; activation factor at 5 µM; recombinant CYP2C19, luciferin-H EGE luminescence; stronger effect = higher value; 0 = fully inhibited enzyme, 1 = untreated enzyme; P33261; 96,000 tested, under 10 active; AID 1025;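 active means activation factor of at least 2 at 5 µM in the primary screen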
CYP2C9 inh: blocks human cytochrome P450 2C9 | P11712 | CYP2C9 Supersomes, luciferin-H conversion, luminescence | inhibition, % at 5 µM | 96,000 tested, 20% active | AID 777;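 active means blocking of liver enzyme CYP2C9 beyond about 50% at 5 µM, limit read from the data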
Numbers stand for hits; . = inactive; / = not tested or not shown. Compounds with a hit are over-represented: about 27% of the library has one in this group of screens.

SMILES | sEH act | CYP2C9 activ | CYP2C19 inhib | sEH inh | CYP2C19 act | CYP2C9 inh
COc1ccccc1N(CCC#N)C(=O)CSc1nc(-c2ccccc2)cn1N | . | . | 75 | . | . | .
COC(=O)c1sc(OC)cc1OCc1ccc(C)cc1 | . | . | 52.6 | . | . | .
COc1cccc(Nc2nc(-c3ccc(O)cc3)cs2)c1 | . | . | . | . | . | 82.1
O=S(=O)(c1ccc2oc3ccc(S(=O)(=O)N4CCCCC4)cc3c2c1)N1CCCCC1 | . | . | . | . | . | 65.5
c1ccc(CCn2nnnc2CN2CCc3ccccc32)cc1 | . | . | 97.8 | . | . | 86.3
CCOC(=O)CSc1nc(C)cc(=O)[nH]1 | . | . | . | . | . | .
O=C(CN1CCOCC1)Nc1ccccc1C(=O)O | . | . | . | . | . | .
COc1ccc(CNC(=O)Nc2ccc(OC)cc2)cc1 | . | . | 59 | . | . | .
COC(=O)c1cc(OC)c(OC)cc1NC(=O)c1ccc(C)o1 | . | . | . | . | . | .
Cc1cnc(NC(=O)CSc2nnc(CNc3ccc(F)cc3)n2CC2CCCO2)s1 (stereo not drawn) | . | . | . | . | . | .
CC(C)(C)c1ccc(C(=O)CS(=O)(=O)c2ccccc2)cc1 | . | . | . | . | . | .
CCOc1ccc(/C(O)=C2\C(=O)C(=O)N(CCOCCO)C2c2ccccc2OC)cc1 (stereo not drawn) | . | . | . | . | . | .
Cc1ccc(S(=O)(=O)N2CCOCC2)cc1C(=O)OCC(=O)N1CCc2ccccc2C1 | . | . | 75 | . | . | 78
CCOc1ccc(N=C(NC#N)SCC(=O)NC2CC2)cc1 | . | . | . | . | . | .
CN(CC(=O)N1CCc2ccccc21)S(=O)(=O)c1ccc(Cl)cc1 | . | 2.7 | 60 | . | . | .
C=CCN1C(=NC(=O)CC)SC2CS(=O)(=O)CC21 (stereo not drawn) | . | . | . | . | . | .
COc1ccc(C=O)cc1COc1ccc(Cl)cc1[N+](=O)[O-] | . | . | . | . | . | .
COC(=O)Nc1ncc(CN2CCc3ccccc3C2)s1 | . | . | 75.6 | . | . | .
OCc1ccccc1OCCOc1ccc(Cl)c2cccnc12 | . | 2.1 | . | . | . | .
CCC(=O)c1ccccc1OCCSc1nc(C)cc(=O)[nH]1 | . | . | 72 | . | . | .
CCCCOc1ccc(C2(C)CC(=O)NC2=O)cc1 (stereo not drawn) | / | . | 50.6 | / | . | .
Cc1cc(Cl)c(S(=O)(=O)N2CCCC2)cc1OCC(=O)NC1CCCCC1 | . | . | 95 | . | . | 77
Clc1ccc(Nc2nc(-c3cccnc3)cs2)cc1 | . | . | 83 | . | . | .
CCOc1ccc(N(CC(=O)NCc2ccco2)S(C)(=O)=O)cc1 | . | . | . | . | . | .
O=C(CC1C(=O)NCCN1C(=O)Nc1ccccc1)Nc1cccc(C(F)(F)F)c1 (stereo not drawn) | . | . | . | . | . | .
SMILES | sEH act | CYP2C9 activ | CYP2C19 inhib | sEH inh | CYP2C19 act | CYP2C9 inh
CCCc1nnc(NC(=O)CCC(=O)N2CCN(c3ccccn3)CC2)s1 | . | . | . | . | . | .
Cc1ccccc1OC(=O)C1C(c2ccccc2)C(C(=O)O)C1c1ccccc1 (stereo not drawn) | . | . | . | . | . | .
Cc1ccc(S(=O)(=O)Nc2cccnc2)cc1 | . | . | . | . | . | .
CCOC(=O)n1c(=O)n(Cc2ccccc2Cl)c2ccccc21 | . | . | 85 | . | . | .
CCOC(=O)/C=C1\SCC(=O)N1CC(=O)NC(C)C | . | . | . | . | . | .
COCc1nnc(NC(=O)CC(C)C)s1 | . | / | / | . | / | /
COc1cc(/C=N/N(C)c2ccccc2)ccc1O | . | . | 82 | . | . | 74
C=CCN(CC=C)C(=O)C(=O)c1cc(C)n(-c2ccc([N+](=O)[O-])cc2)c1C | . | . | 98 | . | . | .
O=S(=O)(NC1CC2CCC1C2)c1ccc(Br)s1 (stereo not drawn) | . | . | 64 | . | . | 84
Cc1nc(NCc2ccco2)[nH]c(=O)c1CCC(C)C | . | . | 57 | . | . | .
CCCn1nnc(NC(=O)c2cc(Br)cc(Br)c2OC)n1 | . | . | 83.2 | . | . | .
Cc1cccc(-c2onc3ccc(C4(C)OCCO4)cc23)c1 | . | . | 88 | . | . | 93
CC1NC(=O)NC1CCCCCC(=O)NCCc1ccccc1 (stereo not drawn) | . | . | . | . | . | .
COc1ccc(Nc2ncc3c(n2)CC(c2ccccc2)CC3=O)cc1 (stereo not drawn) | / | . | . | / | . | .
CCOC(=O)C(C)Sc1nnc(-c2ccccc2O)n1Cc1ccccc1 (stereo not drawn) | . | . | . | . | . | .
Cc1cc(C)c(N2C(=NC(=O)CCCC(=O)O)SC3CS(=O)(=O)CC32)c(C)c1 (stereo not drawn) | . | . | . | . | . | .
CCC(C(=O)OC)n1cnc2c(nnn2-c2cccc(Cl)c2)c1=O (stereo not drawn) | / | . | . | / | . | .
CCn1c(CSc2nc(C)cc(C)n2)nnc1SCC(=O)N1CCCc2ccccc21 | . | . | . | . | . | .
CCC(=O)Nc1cc(C(=O)OCC(=O)c2ccccc2Cl)ccc1C | . | 2.1 | . | . | . | .
COc1cccc(N2C(=O)CC(c3c[nH]c4ccccc34)C2=O)c1 (stereo not drawn) | . | . | 89 | . | . | .
CCCCn1c(=O)n(C)c(=O)c2c(C(F)(F)F)cc(-c3ccncc3)nc21 | . | . | 73 | . | . | .
COc1ccc2c(c1OC)C(=O)OC2CC(=O)c1ccc(O)cc1 (stereo not drawn) | / | . | 72 | / | . | .
Cc1ccc(CN(c2ccc(C(=O)N3CCOCC3)cc2)S(C)(=O)=O)cc1 | / | . | . | / | . | .
Cc1cc(NC(=O)CCC(=O)N(CC(=O)NCC2CCCO2)Cc2ccc(F)cc2)no1 (stereo not drawn) | . | / | / | . | / | /
CSc1nnc(N(CCC#N)CCC#N)s1 | . | . | . | . | . | .
SMILES | sEH act | CYP2C9 activ | CYP2C19 inhib | sEH inh | CYP2C19 act | CYP2C9 inh
CC(C)c1ccc(CNCc2ccccc2)cc1 | . | . | 75.2 | . | . | .
CCOC(=O)Cc1csc(NC(=O)c2cnc3scc(C)n3c2=O)n1 | . | / | / | . | / | /
CCOc1ccccc1N(CC(=O)NC1CCCC1)C(=O)CCCC(=O)Nc1ccccn1 | . | . | . | . | . | .
COC(=O)c1cn(CCOc2ccccc2)c2ccccc12 | . | . | 96.2 | . | . | 97.2
CC1(C)Nc2ccccc2N(CC(=O)N2CCCCC2)C1=O | . | . | . | . | . | .
Cn1cc(SCC(=O)Nc2ccc3c(c2)OCCO3)c2ccccc21 | . | . | 63 | . | . | .
